# High-throughput results: PubChem, National Center for Advancing Translational Sciences (NCATS)
# aGal spleen mod – qHTS Assay for Inhibitors and Activators of Human alpha-Galactosidase From Spleen Homogenate. Potency, µM (titrated, usually from 80 µM), without a hit: at the highest dose activity change, negative = inhibition, hits mostly inhibitors. hit rate 0.008% among 240,000. human spleen homogenate, 4MU-alpha-Gal fluorescence, 40 min;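 also: potency is read from the fitted curve at half-maximal effect; 0% = enzyme with vehicle and -100% = no enzyme basal signal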
# Target sequence (P06280 32-429 limits assumed): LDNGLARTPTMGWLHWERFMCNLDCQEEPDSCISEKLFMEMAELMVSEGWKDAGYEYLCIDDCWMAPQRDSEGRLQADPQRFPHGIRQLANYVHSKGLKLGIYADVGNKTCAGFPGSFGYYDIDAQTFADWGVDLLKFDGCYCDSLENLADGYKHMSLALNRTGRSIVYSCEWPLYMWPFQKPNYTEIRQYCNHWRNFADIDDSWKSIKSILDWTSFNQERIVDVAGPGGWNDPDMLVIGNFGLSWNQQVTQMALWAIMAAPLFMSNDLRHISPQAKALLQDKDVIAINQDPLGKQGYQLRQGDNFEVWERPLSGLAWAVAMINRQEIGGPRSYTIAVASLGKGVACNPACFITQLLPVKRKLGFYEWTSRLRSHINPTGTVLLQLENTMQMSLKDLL
#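 Human spleen homogenate (1 ug) was the enzyme source, with 4-methylumbelliferyl-alpha-D-galactopyranoside (1 mM final) in pH 5.0 citrate buffer with 0.01% Tween-20. Compounds were titrated; after 40 min at 37C, NaOH/glycine stop, 4-MU fluorescence read; AC50 from Hill fits.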
# GAA inhib – qHTS Assay for Inhibitors of Human alpha-Glucosidase as a Potential Chaperone Treatment of Pompe Disease. Lysosomal alpha-glucosidase (Homo sapiens), P10253. purified human GAA, 4-MU-alpha-glucoside fluorescence. Potency, µM (top dose mostly 76.9 µM), for inactives: at the top dose activity change, negative = inhibition, hits mostly inhibitors. hit rate 0.005% among 200,000. AID 1466, 2008;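 also: potency is read from the fitted curve at half-maximal effect; plate controls were uninhibited enzyme wells for no effect and no-enzyme background for full effect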
#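 Fluorescence at Ex 365/Em 440 nm from 4-methylumbelliferone reported enzyme activity after 20 min at room temperature. Reactions used 4 nM enzyme and 400 uM substrate at pH 5.0; curves fitted with the Hill equation.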
# aGlu spleen mod – qHTS Assay for Inhibitors and Activators of Human alpha-Glucosidase From Spleen Homogenate; AID 2112, 2009; hit rate 0.006% among 240,000; Lysosomal alpha-glucosidase (Homo sapiens), P10253; human spleen homogenate, 4-MU-alpha-glucoside fluorescence; Potency, µM (highest dose often 79.9 µM), inactives show at the highest dose activity change, negative = inhibition, actives largely listed as inhibitors;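 also: potency is read from the fitted curve at half-maximal effect; 0% = enzyme with vehicle and -100% = no enzyme basal signal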
#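 AC50 values come from Hill-equation fits of concentration-response data, normalized to no-enzyme and full-activity controls. Enzyme source: 1 ug human spleen homogenate; 1 mM fluorogenic 4-MU glucoside, pH 5.0 citrate buffer, 37 C, 40 min.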
# GLA inh pH 4.5 – qHTS Assay for Inhibitors of Human alpha-Galactosidase at pH 4.5; Alpha-galactosidase A (Homo sapiens), P06280; activity change, negative = inhibition, % at 105 µM; purified enzyme, 4-MU-alpha-Gal fluorescence, pH 4.5; 230,000 tested, under 10 active;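 also: 0% = full activity with enzyme and -100% = basal without enzyme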
# GAA glycogen mod – qHTS Assay for Inhibitors and Activators of Human alpha-Glucosidase Cleavage of Glycogen; Lysosomal alpha-glucosidase (Homo sapiens), P10253; recombinant GAA, glycogen substrate, Amplex Red glucose oxidase fluorescence; Potency, µM (top dose mostly 76.4 µM), for the others: at the top dose activity change, negative = inhibition, hits mostly inhibitors; hit rate 0.38% among 300,000; AID 2100, 2009;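 also: potency is read from the fitted curve at half-maximal effect; 0% = full enzyme reaction and -100% = no-enzyme basal signal; the screen sought inhibitors and activators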
#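 Recombinant human alpha-glucosidase (4 nM final) hydrolysed bovine liver glycogen (30 ug) for 40 min at 37 C in pH 5.0 citrate/phosphate with 0.01% Tween-20. Released glucose detected by glucose oxidase/Amplex Red, Ex 573/Em 610 nm. Compounds up to 77 uM; AC50 from Hill fits.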
# * hit, by the source's call; ? = inconclusive; / = not tested or not shown; ! = repeats disagree; [ ] = dose if it differs, or a comment. The list is not random: actives were taken first. Their share in the collection is about 0.4%. Calls follow the shape of the dose curve; as a rule, active = well fitted curve in the direction sought with a large enough effect; inconclusive = small, poorly fitted or top-dose-only effect, or another doubt; inactive = no such curve, though single readings can be large; an effect the other way counts as inactive or inconclusive.
SMILES,aGal spleen mod,GAA inhib,aGlu spleen mod,GLA inh pH 4.5,GAA glycogen mod
CC1=NNC(=O)C1CC(=O)N/N=C/C(Br)=C/c1ccccc1 (stereo not given),14%,/,12%,0,?
COC(=O)c1ccc(N2CCCCC2)c(NC(=O)c2ccco2)c1,/,/,/,/,-5%
Oc1ccc(-c2csc(-c3cccnc3)n2)c(O)c1,4%,1%,5%,0,-10%
CCC(C)c1ccc(O)c(N)c1 (stereo not given),13%,-4%,9%,5,25µM*
Nc1ccc(NC(=S)Nc2ccccc2)cc1,-3%,-4%,-1%,-1,0%
O=C1OC2(CCCCC2)OC(=O)C1=CNc1ccc2c(c1)OCO2,-7%,-4%,-1%,6,1%
Cc1cc(SCC(=O)N/N=C/c2ccc(O)c(O)c2)c(C)cc1Br,-11%,-4%,-1%,0,18µM*
OCC1CCCN(C(=S)Nc2ccc(Nc3ccccc3)cc2)C1 (stereo not given),2%,-12%,-8%,3,25µM*
Nc1ccccc1Nc1cc(-c2ccccc2)[nH]n1,9%,1%,9%,-5,7.9µM*
Cn1c(SCC(=O)c2ccc(O)c(O)c2)nnc1-c1ccccc1,/,/,/,/,1.8µM*
Cc1nn(-c2ccc(C(=O)O)cc2)c(=O)c2ccccc12,-2%,-7%,-8%,-6,2%
[O-][n+]1onc2c1CCC1N(O)C(c3ccccc3)CC21O (stereo not given),-9%,1%,-2%,-6,28µM*
Cc1ccc([N+](=O)[O-])cc1Nc1nc(N2CCCC2)nc(N2CCCC2)n1,/,/,/,/,32µM*
Oc1ccc(N2CCN(C(=S)NCCc3ccccc3)CC2)cc1,3%,8%,-3%,6,25µM*
Cc1cccc(NC(=S)NNC(=S)NCc2ccccc2)c1,-5%,-7%,-1%,-6,7.9µM*
O=S(=O)(c1ccc(NC(=S)N/N=C/c2ccc(O)c(O)c2)cc1)N1CCOCC1,0%,/,-9%,-2,25µM*
Cc1[nH]c2ccccc2c1/C=N/Nc1ccccc1[N+](=O)[O-],10%,-3%,2%,2,6.3µM*
CC1C(=O)NN=C1C(=O)N/N=C\C(Br)=C\c1ccccc1 (stereo not given),-10%,6%,-2%,0,25µM*
Nc1ccc2c(c1)OC1(CCCC1)O2,2%,14%,-12%,-3,31µM*
O=C(O)CCCn1cc(NC(=O)c2cccc(F)c2)cn1,6%,1%,-3%,-3[21.1 µM],-13%
COc1ccc(NC(=S)NNC(=O)Cn2nc([N+](=O)[O-])cc2C)cc1,3%,-6%,3%,0,14µM*
O=C(N/N=C/c1ccc(O)cc1)c1cccc(N/N=C/c2ccc(O)cc2)c1,-2%,-14%,-3%,-6,25µM*
CCOC(=O)c1cc(-c2ccc(OC)cc2)nc2c1c(C)nn2CCC#N,?,13%,24%,5,-25%
COc1ccc(S(=O)(=O)N2CC=C(C(=O)Nc3ccc(NC(C)=O)cc3)CC2)cc1,9%,-5%,4%,-3,-2%
Nc1nonc1C(=O)N/N=C/c1ccc(-c2ccc(Cl)c(C(=O)O)c2)o1,-5%,-5%,-5%,-16,-3%
SMILES,aGal spleen mod,GAA inhib,aGlu spleen mod,GLA inh pH 4.5,GAA glycogen mod
Oc1ccc(C2=Nn3c(nnc3-c3ccco3)SC2)cc1O,-1%,1%,-4%,6,16µM*
COCCCNc1nc2c([nH]1)c(=O)[nH]c(=O)n2C,3%,-4%,-3%,/,?
O=C1CC(N(O)c2ccccc2)C(=O)N1c1cc(Cl)cc(Cl)c1 (stereo not given),1%,-9%,1%,0,22µM*
Cc1ccccc1-c1cncnc1NCCN1CCOCC1,4%,/,9%,3,/
O=c1c(O)cccc2cc(O)c(O)c(O)c12,3%,-8%,-2%,-9,14µM*
O=c1cc(CSc2ccc(Cl)cc2)[nH]c2[nH]n(-c3ccccc3)c(=O)c12,0%,/,-14%,-8,?
C=CCN(CC=C)CCOc1cccc2ccccc12,1%,-16%,0%,-8,-3%
COc1ccc(-c2noc(N3CCC(C(=O)NCc4ccc(F)cc4)CC3)n2)cc1,/,/,/,/,-2%[76.3 µM]
COCCn1c(=NC(=O)CN2C(=O)CCC2=O)sc2cc(S(N)(=O)=O)ccc21,17%,-12%,-15%,1,0%
COC(=O)c1[nH]c2ccc(F)cc2c1NS(=O)(=O)c1ccc(F)c(C)c1,-3%,-1%,-1%,1,-9%
CCOC(=O)N1CCc2c(sc(N)c2C#N)C1,-2%,/,-2%,6,?
C/C(=N\N1CCN(Cc2ccccc2Cl)CC1)c1ccc(F)cc1,7%,/,0%,0,?
CC(=O)c1ccc(N2CCN(S(=O)(=O)c3cn(C)cn3)CC2)cc1,/,/,/,/,-2%[76.3 µM]
CN(C)CCNc1c(N)c(=O)oc2ccccc12,6%,11%,5%,5,-1%
CC(=O)Nc1c(O)nc(SC/C=C/CSc2nc(O)c(NC(C)=O)c(=O)[nH]2)[nH]c1=O,0%,-3%,6%,0,-8%
COc1cccc(/C=C2/C(=O)NN(c3ccc(C)c(C)c3)C2=O)c1,/,/,/,/,32µM*
COc1ccc(C(=O)CN2C(=O)c3ccccc3S2(=O)=O)cc1,9%,/,0%,-8,-5%
Cc1ccc(S(=O)(=O)Nc2nc(C)c(C(=O)NN)s2)cc1,8%,/,6%,1,32µM*
c1ccc(N2CCN(c3nc(-c4cccs4)nc4ccccc34)CC2)cc1,2%,6%,7%,3,-2%
Nc1ccc2nc(-c3cc(Cl)c(N)c(Cl)c3)[nH]c2c1,-3%,4%,-1%,0,12µM*
N#Cc1c(/N=C/C=C/c2ccccc2)sc2c1CCCC2,-3%,2%,-20%,?,12µM*
CCc1ccc(O)c(N=Cc2ccccc2O)c1,-2%,-3%,-4%,-13,11µM*
CC(C)(C)C(=O)Cn1c(=O)n(-c2ccccc2)c(=O)c2c3c(sc21)CCC3,/,/,/,/,14%[76.3 µM]
O=C(N/N=C/c1ccc(O)c(O)c1)c1ccc(CSc2cccc3cccnc23)cc1,-2%,-8%,-5%,-2,14µM*
COc1ccc(NC(=S)Nc2ccc(N)c([N+](=O)[O-])c2)cc1,-5%,-6%,-8%,-1,40µM*
SMILES,aGal spleen mod,GAA inhib,aGlu spleen mod,GLA inh pH 4.5,GAA glycogen mod
Oc1ccc(/C=N/NC(=S)NCc2ccco2)cc1,-3%,-2%,-3%,2,28µM*
Cc1c(NCc2cc(Cl)cc(Cl)c2O)c(=O)n(-c2ccccc2)n1C,2%,-13%,-2%,-4,10µM*
COc1ccc(/C=N/NC(=O)c2nc(-c3ccccc3)cc(-c3ccccc3)n2)cc1OC,7%,-7%,8%,-2,-6%
O=c1[nH][nH]c2cc(=O)n(-c3cccc(C(F)(F)F)c3)nc12,-1%,?,/,-2,?
CCOC(=O)c1c(C)[nH]c2c1cc(O)c1ccccc12,3%,0%,-1%,-22,16µM*
Cc1ccc(/C=N/Nc2cccc(C(=O)O)c2)s1,7%,-2%,-3%,1,0%
